Laboratory results as given in the supplement of paper PMC12632987.

T1: USP38, Q8NB14
T1 chain: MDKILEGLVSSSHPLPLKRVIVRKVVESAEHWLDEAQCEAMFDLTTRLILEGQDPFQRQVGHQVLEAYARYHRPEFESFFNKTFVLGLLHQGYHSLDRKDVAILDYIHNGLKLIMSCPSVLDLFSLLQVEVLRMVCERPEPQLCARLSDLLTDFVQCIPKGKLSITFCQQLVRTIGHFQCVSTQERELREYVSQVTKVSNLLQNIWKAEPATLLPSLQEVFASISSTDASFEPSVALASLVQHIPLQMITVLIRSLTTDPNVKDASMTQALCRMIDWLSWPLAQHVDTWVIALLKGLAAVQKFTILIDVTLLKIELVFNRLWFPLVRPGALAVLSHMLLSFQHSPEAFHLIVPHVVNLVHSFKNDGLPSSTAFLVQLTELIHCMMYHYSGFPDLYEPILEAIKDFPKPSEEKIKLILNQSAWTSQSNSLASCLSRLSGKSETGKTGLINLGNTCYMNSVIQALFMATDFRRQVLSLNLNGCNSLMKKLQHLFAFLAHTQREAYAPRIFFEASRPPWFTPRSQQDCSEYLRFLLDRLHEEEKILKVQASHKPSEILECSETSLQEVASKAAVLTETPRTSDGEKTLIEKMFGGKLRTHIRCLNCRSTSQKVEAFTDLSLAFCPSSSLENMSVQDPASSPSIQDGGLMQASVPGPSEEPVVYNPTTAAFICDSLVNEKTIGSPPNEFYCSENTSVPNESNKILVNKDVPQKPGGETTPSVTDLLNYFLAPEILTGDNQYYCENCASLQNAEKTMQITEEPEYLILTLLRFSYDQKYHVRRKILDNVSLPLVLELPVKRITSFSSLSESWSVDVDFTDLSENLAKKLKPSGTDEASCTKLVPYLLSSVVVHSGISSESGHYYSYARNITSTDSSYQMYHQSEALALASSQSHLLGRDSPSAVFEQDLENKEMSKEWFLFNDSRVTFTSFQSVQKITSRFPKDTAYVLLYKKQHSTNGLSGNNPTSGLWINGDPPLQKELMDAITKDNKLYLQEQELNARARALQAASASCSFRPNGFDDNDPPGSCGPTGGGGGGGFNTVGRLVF

B1: usp_38_diff_out_18_28_380 (protein)
chain: AEEERRRLEEELEALKAELDALITEATALATAKLEAHPDDAEVWALVDALFDALGAAAAALERARELLRAGAPPEEVRAALAEARAHIAEARALMAQLAA
B2: usp_38_diff_out_18_28_385 (protein)
chain: MEEERKKLEEELEKLKKELDKLIDEAVELATAALEAHPDDEAVWALVDALFDALGAAAAALNRARELLKAGGDPEEVKKELDKARAALKEAKALLAELKA
B3: usp_38_diff_out_18_28_407 (protein)
chain: MEEEIKEKIEEAKKRLDELIDRYVEIATKAFLKYHENPESKELLEKVRKLADELGKAAQAVNLMRENKDNEEKVEEELEKFEKHYEEAEKLLEEIEKLIK
B4: usp_38_diff_out_18_28_396 (protein)
chain: AEAERAALEKRLAELQKRLDALITEATAAATAALEAHPDDAAVWALVAQLFDALGAAAAALQRARELLRAGGPLEEVQAALDEAEAHLAQAEALLAELKA
B5: usp_38_diff_out_18_28_392 (protein)
chain: MEEERERLERELEELRRRLDELIDEATAVATAKLEEHPDDEEVWALIDELFDALGAAAQALREARELLREGGDPEEVRRKLEEARRALEEAERLLAELKA
B6: usp_38_diff_out_18_28_390 (protein)
chain: EEEERERLERRLRELERELDALIDEATAAITEALTAHPDDEEVWALVDALLDSLGRAAAALNEARRLLAEGGPLEEVERALEEAERHLREAKALLAELKA
B7: usp_38_diff_out_18_28_409 (protein)
chain: AKEEIEKKIEEAEKELDELIDEYVKISTEAFLKYHEDPSSKELLEAVNELADELGKAAQAVNEMRKNRDDKEAVEKQLKVFEEHKKKAEELLKKIKELIK
B8: usp_38_diff_out_18_28_403 (protein)
chain: MQEEVEKKIKEAEKKTDELIDKYTEAATAGFLKYAEDPSATELVEAVRAAADALGAAAQAVNEMKRNKDDPEKVEELLKKFEEAYKKAEEALKEIERLIA
B9: usp_38_diff_out_18_28_394 (protein)
chain: SAAERAALEAELAALEAELDALIDEATKAATEALTANPDSEEVWALVDALFDALGAAAAALRRARELLRAGGPLAEVQAALDEARKHLAEAKKLLKELKA
B10: usp_38_diff_out_18_28_402 (protein)
chain: MEEEIEKKIEEAEKRTDELIDEYVELGEKAFLKYHEDPSSEELLEKLDKLADELGKAAQAVNLMRENRDDPEKVEKEYAEFEKYYEKAKKLLEEIKKLLE
B11: usp_38_diff_out_18_28_406 (protein)
chain: SSEEIEKKIEEAKEETDKLIDRYVEISTAAFLKYHEDPSSEELLKKVNELADALGKAAKAVNEMRENKDNEEKVEKYLEEYKKYSEEAEKLLEEIEKLIK
B12: usp_38_diff_out_18_28_401 (protein)
chain: MEEEIEKKIKEAKEKTDEMIDEYVELGEQAFLKYHEDPSSEHLLELLNEAADALGKAAKAVNLMRENKDDPEKVEKELEKFKKYSEKAEKLFEEIKKELE
B13: usp_38_diff_out_18_28_400 (protein)
chain: MQEEIQKIIEENEKKTNELIDKYTELGEKAFLAYHEDPSNEELLEKLDELADALGKAAKKVNEMRENKNDPEKVKEYSKEFEEYYKKAEALMKEIEKLLA
B14: usp_38_diff_out_18_28_397 (protein)
chain: EEERREELERRLEELERELDALIREATEAATAALEAHPDSAEVWALVDALFDALGAAAAHLRRARELLREGGPLEEVERELEKAEAHLAEARALLAELKA
B15: usp_38_diff_out_18_28_388 (protein)
chain: SEEEREELRERLEELEKRLDALIDEATAVATAALTAHPDSAEVQALVAELFDALGAAAAALRRARELLRRGGPLEEVREALEEAERHLEEAERLLAELRA
B16: usp_38_diff_out_18_28_405 (protein)
chain: MQEEIEKKIEEAEKRTNELIDKYTEAATRAFEAYAEDPSKTELVKAINEASDALGKAAQAVNEMKRNKDDPEKVEKELKKFEEAYKKAEEAIAKIEELIA
B17: usp_38_diff_out_18_28_395 (protein)
chain: MEEERAKLEEELKKLEKELNELIDRATAAATAALTAHPDDADVWALVDALFDSLGAAAYHLREARELLREGGPLEEVKKELEKAKEHLKEAKALLAELEA
B18: usp_38_diff_out_18_28_382 (protein)
chain: AAAEREKLEAELKKLEAELNKLIDEATELATKKLTEHPDDEEVWKLVDELFDALGKAAAALNRARELLRAGGPAEEVKKALEEAEKYMKEAKKLMEELKK
B19: usp_38_diff_out_18_28_393 (protein)
chain: SEERRKELEERLKALEAELDALITEATAVATERLEAHPDDEAVWELVDALFDALGAAAAALREARELLRAGGDLEEVEALLDQAEAALAEAKALLAELKA
B20: usp_38_diff_out_18_28_391 (protein)
chain: SSAERERLERELERLERELDELIDEATAVATEKLEEHPDDEEVWRLIDELFDALGRAARALSEARRLLREGGPPEEVERALEEARRHLERARELLEELKE
B21: usp_38_diff_out_18_28_411 (protein)
chain: KKEEIQEKIKKAEEKLDKLIDKYVEISTKAFLKYHENPESKELLEAVDKLADELGKAAQHVNLMRENKDDEEKVEKELKEFEEHSKKAEELLKKVEELIK
B22: usp_38_diff_out_18_28_386 (protein)
chain: EEERRRELERELRELERRLDELIDEAVAAATEALEAHPDDEEVWALVDELFDTLGRAAAALREARELLRAGGPLEEVERALREAREALERAERLLAELKA
B23: usp_38_diff_out_18_28_387 (protein)
chain: MEKEREELKKELEELRKRLDELIDRATEEATRALTAHPDDEEVWELIDRLFDTLGEAAAALNRARELLRAGGPLEEVKKELEKARKALEEAERLLEELEA
B24: usp_38_diff_out_18_28_398 (protein)
chain: SAAERAELEAELAALQKELDALITEATAAATAALTAHPDSAEVWALVDALFDHLGAAAAALREARRLLREGGPLEEVRAALAAAQAHLAEARALLAELKA
B25: usp_38_diff_out_18_28_410 (protein)
chain: KKEEIEKKIEEAEEELDKLIDEYVEVATEAFLKYHEDPSSEELLEKVRELADELGKAAKAVNEMRENKDNEEKVEEELEKFKKHKEEAEKLLKEVKELIK
B26: usp_38_diff_out_18_28_404 (protein)
chain: MMEEIQKKIEEAEKEADKLIDEYTKAATEAFLKYAEDPSATELVEAVNKAADALGEAAKAVNEMRRHKDDPEKVEKELKKFEEAKKKAEEALKEIKKLIA
B27: usp_38_diff_out_18_28_384 (protein)
chain: DAAERAALEKELEELRKRLDELIDRAVEAATAALEAHPDDEAVWALVDALFDTLGAAAAALNEARALLKAGGDPAEVKAALEEARKALAEAERLLAELEA
B28: usp_38_diff_out_18_28_399 (protein)
chain: EEEERRRLEEELRRLEEELDELIDEAVEAATKALTAHPGDEAVEALVRELFDHLGAAAAALREARELLRAGGDPEEVRRLLEEAREHLEKAREALKELKA
B29: usp_38_diff_out_18_28_412 (protein)
chain: SAAAVQATIDQMKADLDALIDEANEVSEKAFLKYGEDPSSTELLAAVNELWDHLGAAAQAVNDARRNRDNEAAVAAKAAEFKKHADKAKEKIAEIKKLIA
B30: usp_38_diff_out_18_28_383 (protein)
chain: AEAERAELEKRLEELEKELNELIDEATEAATEKLEAEPDSEEVWELVDELFDELGKAAAKLREARELLRAGAPAEEVQKALEEAEEHLKRAKELLEELKE
B31: usp_38_diff_out_18_28_381 (protein)
chain: AEARRAELERRLEELLRELNELIDEATKLATEKLTEHPDDEEVWELVDRLFDELGRAAAHLREARELLRAGAPAEEVEKELREAEEHLKRAKELLKELEA
B32: usp_38_diff_out_18_28_389 (protein)
chain: AAAARAALEAELAALRAELDALIDEATELATRKLEEHPDDEEVWELVDRLFDALGRAAAHLEEARRLLREGGDLAAVQAELDAARAALAEAKRLLEELKA

Molecular target: T1, USP38, Q8NB14
Test: median log2 fold change of GCK-ALFA target abundance (FLAG IP / Myc IP barcode read proportion) (log2 ratio); each designed protein is fused to an ALFA-tag nanobody in HEK293 cells to bring the named protein to FLAG-tagged glucokinase (GCK); Myc marks an untargeted standard; higher = target protein stabilised (more abundant)
Conditions: target protein: 3xFLAG-MCP-GCK-ALFA reporter; HEK293 landing pad (RPLP)
Method in brief: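 An ALFA-nanobody-fused binder library was recombined into HEK293 landing-pad cells and induced with 2 μg mL^−1 doxycycline. Cells were transfected with a plasmid expressing a FLAG-tagged target and a Myc-tagged standard. After 48 h, lysates underwent anti-FLAG and anti-Myc immunoprecipitation, and circular RNA barcodes were reverse transcribed, amplified and sequenced. Target abundance is the per-binder median log2 ratio of FLAG to Myc barcode read proportions. Barcodes needed ≥10^−7 proportion in both replicates, binders ≥3 barcodes per replicate, and a 10^−6 pseudocount was added; the two replicates were pooled.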

B1 and B2 are within 0.2 log units of each other in “median log2 fold change” value: -0.0972 for the first, -0.282 for the second.

B3 and B4 are within 0.2 log units of each other in “median log2 fold change” value: -0.152 for the first, -0.054 for the second.

Going from B5 to B6, the “median log2 fold change” value rises from -0.26 to 0.124.

Compared with B7, B8 is higher in “median log2 fold change” value: -0.273 for the first, -0.0578 for the second.

Going from B9 to B10, the “median log2 fold change” value rises from -0.118 to 0.282.

First: B11
Second: B12
The “median log2 fold change” value of the first is higher: 0.0217 for the first, -0.818 for the second.

Going from B13 to B14, the “median log2 fold change” value rises from -1.05 to -0.194.

B15 and B16 are within 0.2 log units of each other in “median log2 fold change” value: 0.11 for the first, 0.0557 for the second.

First: B17
Second: B18
The “median log2 fold change” value of the first is lower: -0.179 for the first, 0.595 for the second.

B19 and B20 are within 0.2 log units of each other in “median log2 fold change” value: -0.136 for the first, -0.315 for the second.

B21 and B22 are within 0.2 log units of each other in “median log2 fold change” value: -0.206 for the first, -0.0533 for the second.

Compared with B23, B24 is higher in “median log2 fold change” value: -0.291 for the first, 0.000517 for the second.

B25 and B26 are within 0.2 log units of each other in “median log2 fold change” value: -0.357 for the first, -0.178 for the second.

B27 and B28 are within 0.2 log units of each other in “median log2 fold change” value: 0.0029 for the first, -0.117 for the second.

B29 and B30 are within 0.2 log units of each other in “median log2 fold change” value: -0.188 for the first, -0.0589 for the second.

B31 and B32 are within 0.2 log units of each other in “median log2 fold change” value: -0.371 for the first, -0.314 for the second.
